An excerpt weighted towards active compounds, which were near 7.9% of everything screened.
Lassa entry inh – blocks Lassa virus binding to or entry into cells; Lassa virus pseudotype entry inhibition, cell reporter; Potency, µM (top dose mostly 37.9 µM), for inactives: at the highest dose activity change, negative = inhibition, usual class: inhibitors; 300,000 tested, 1.2% active; calls by dose curve; tested in HEK293 cells; also: potency is read from the fitted curve at half-maximal effect; nearly all actives have a fitted effect of over 50% in size
HCV inhibitor – HCV inhibition; Potency, µM (top dose mostly 41.8 µM), inactives show at the highest dose activity change, negative = inhibition, hits mostly inhibitors; 340,000 tested, 3.4% active; Huh7.5.1 HCVcc-Cre infection, luciferase reporter, 44 h; active = well fitted inhibition curve with a large enough effect; inconclusive = small, poorly fitted or top-dose-only effect, or another doubt; inactive = no such curve, though single readings can be large or run the other way; also: potency is read from the fitted curve at half-maximal effect
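Infectious HCVcc-Cre (~0.5 moi) was added to cells just after compound, with cells seeded 4 h earlier at 1,000 per well. Luciferase activity after 44 h culture reported infection; substrate was incubated 15 min at room temperature before reading.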
FMDV inh – blocks foot and mouth disease virus; FMDV antiviral cell-based qHTS; AID 1159524; Potency, µM (top dose mostly 57.9 µM), inactives show at the top dose activity change, negative = inhibition, usual class: inhibitors; 410,000 tested, 1.2% active; calls by dose curve; tested in HEK293T cells; also: read-out not given here; potency is read from the fitted curve at half-maximal effect; nearly all actives have a fitted effect of over 45% in size
HCMV inh – inhibitors of human cytomegalovirus; HFF cells, HCMV-luciferase reporter, 72 h; stronger effect = lower value; activity change, negative = inhibition, % at 57.5 µM; 410,000 tested, 4.5% active; AID 1259415; in the data active = activity change below about -60%; inconclusive = no clear call, values can overlap the other calls; inactive = above about -39%
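Compounds were evaluated in HFFs infected with an HCMV luciferase reporter virus (MOI 1 PFU/cell). Luciferase in lysates collected 72 h post infection served as the replication measure.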
MARV entry inh – blocks Marburg virus binding to or entry into cells. Marburg virus pseudotyped entry inhibition, cell reporter. Potency, µM (series often up to 37.8 µM), for inactives: at the top dose activity change, negative = inhibition, actives largely listed as inhibitors. 300,000 tested, 1.8% active; calls by dose curve; tested in HEK293 cells; also: potency is read from the fitted curve at half-maximal effect
Numbers without * were called inactive; u = inconclusive; x = no result shown; ! = not confirmed by another sample; [ ] = another dose, or the depositor's remark. % is scaled to controls: 0 for no effect and ±100 for the full control effect.

SMILES | Lassa entry inh | HCV inhibitor | FMDV inh | HCMV inh | MARV entry inh
O=C(N/N=C/c1ccccc1Cl)c1n[nH]c2c1CCCC2 | u | 5.2% | u | u | 1.3µM*
CC(=O)N1CCN(Cc2nc3cc(NC(=O)c4cccc(Br)c4)ccc3n2C)CC1 | -24.4% | 17.8µM* | u | -72.9* | u
Cc1ccsc1C1C(C#N)=C(N)Oc2n[nH]c(C)c21 (stereo not given) | -3.6% | 16.4% | 31.6µM* | -11.4 | u
CCC(=NCc1ccc(F)cc1)c1c(O)n(C)c(=O)n(C)c1=O | -4.9% | 10µM* | 39.8µM* | u | u
CNc1nc2cnc(Nc3ccccn3)cc2n1-c1cc(OC)c(OC)c(OC)c1 | x | x | x | -4.3 | x
O=C(Cn1ncc2c3ccccc3n(Cc3ccccc3F)c2c1=O)NCCc1ccc(Cl)cc1 | 17.9%[46.1 µM] | x | 15.0% | 23.1 | -2.2%[46.1 µM]
Cc1ccc(C)c(OCC(O)CN2CCCCC2C)c1 (stereo not given) | -18.8% | u | -10.9% | -4.7 | u
CCn1c(CCNC(=O)c2ccc(OC)cc2)nnc1SCc1ccc(Cl)c(Cl)c1 | u | u | u | -60.3* | u
Fc1ccc(C(c2ccc(F)cc2)N2CCN(C/C=C/c3ccccc3)CC2)cc1 | 13µM* | 1.58µM*! | u | -37.4 | 7.08µM*
O=C1c2ccccc2C(=O)C1c1ccc(Cl)cc1 | 2.4% | x | 8.6% | 40.5 | 22.8%
N/C(=N\N=Cc1ccc2c(c1)OCO2)NN=Cc1ccc2c(c1)OCO2 | 14.5% | -25.5% | 0.7% | -73.5* | u
Cc1ccc(N(C)C(=O)Cn2cnc3onc(-c4ccc(F)cc4)c3c2=O)cc1C | -8.2%[46.1 µM] | x | 0.0% | 3.5 | x
CCCOc1ccccc1C(=O)N(Cc1cccc(Br)c1)C1CCS(=O)(=O)C1 (stereo not given) | u | 14.5% | 0.708µM* | -31.5 | u
N#Cc1c(-c2ccccc2)no[n+]1[O-] | x | x | x | x | 11.2µM*
O=C1C2C(c3ccccc3)C=CC(c3ccccc3)C2C(=O)N1c1cccnc1 (stereo not given) | -0.2% | 11.4% | 1.3% | -9.3 | u
COc1ccc(NC(=O)CN2C(=O)NC3(CCCCCC3)C2=O)cc1Cl | u | 25.1µM* | -12.0% | 16.7 | u
COc1ccc(/C=C/c2nc3ccccc3c(=O)o2)cc1 | u | 18.4% | 0.0% | -94.9* | u
CCN(C[C@H]1N[C@@](CC)(C(=O)OC)[C@H]2C(=O)N(Cc3ccccc3)C(=O)[C@@H]12)S(=O)(=O)c1ccc(C(C)(C)C)cc1 | x | -93.8% | -16.1% | -14.4 | x
CCCNc1ncnc2nc[nH]c12 | x | 0.2% | -10.9% | -29.8 | x
O=C(Nc1ccc(Oc2ccc3ccccc3c2)cc1)c1ccco1 | -35.8% | u | 0.0% | -68.5* | u
CCc1cccc2c3c([nH]c12)[C@](CC)(CC(=O)O)OCC3 | x | x | x | x | -18.6%
c1ccc(-n2cnc3ccccc32)cc1 | x | -0.5% | 21.9% | -92.8* | x
COC(=O)c1ccccc1-c1ccc(/C=N/NC(=O)c2cc3ccccc3o2)o1 | -9.8% | -11.1% | -14.2% | -17.9 | 3.7%
O=C(/C(=C/c1ccc(Cl)cc1)c1nc2ccccc2[nH]1)c1ccccc1 | 4.11µM* | 10µM* | u | -95.7* | u
Cc1ccccc1NC(=O)CN1C(=O)N/C(=C/c2cccn2-c2cccc(C(=O)O)c2)C1=O | x | x | x | x | -2.3%[46.1 µM]
SMILES | Lassa entry inh | HCV inhibitor | FMDV inh | HCMV inh | MARV entry inh
CNCCCOc1ccc(C(C)(C)c2ccccc2)cc1 | x | x | x | x | 0.0%
CC(C)N1CCN(C(=O)c2ccc(OC3CCN(CCc4ccccc4)CC3)cc2)CC1 | -16.3% | u | 24.1% | -21.1 | 11.2µM*
O=S(=O)(Nc1ccc(-c2ccc(N3CCCCCC3)nn2)cc1)c1ccc(C(F)(F)F)cc1 | u | x | 19.5% | 20.9 | x
CC(C)c1c(C(=O)N/N=C/c2ccc(OCc3ccccc3)cc2)nnn1-c1nonc1N | x | u | u | 59.2 | x
CCCN1C(=O)c2[nH]nc(-c3ccccc3O)c2C1c1ccc(OCc2ccccc2)c(OC)c1 (stereo not given) | u | x | u | -84.1* | -21.2%[46.1 µM]
CN(C)C(=O)c1cccc(-c2ccc3nncn3c2)c1 | x | x | 0.3% | -13.4 | x
COC(=O)c1c(NC(=O)COC(=O)c2ccc(O)cc2)sc2c1CCCCC2 | -25.0%[46.1 µM] | 3.16µM* | -19.8% | 14.5 | 3.6%[46.1 µM]
OC1(c2ccc(Cl)cc2)CCN(Cc2c[nH]c3ccccc23)CC1 | u | -21.8% | -23.4% | u | 2.82µM*
O=C(NCCc1ccc(Cl)cc1)c1ccc(CS(=O)(=O)Cc2ccc(Cl)cc2)o1 | 12.0%[46.1 µM] | x | 1.5% | 106.7 | x
N#Cc1sc2nccc(Nc3ccccc3)c2c1N | -27.5% | u | u | -86.8* | -27.7%[46.1 µM]
Cc1nc2c(C(=O)NCc3ccccc3)cnn2c(C)c1Cc1ccc(F)cc1 | -24.2%[46.1 µM] | x | -1.0% | 6.9 | x
Cc1cc(C)nc(Nc2nc(C(N)Cc3ccccc3)cs2)n1 (stereo not given) | x | x | 13.4% | -73.5* | x
CSc1ccc(C2c3[nH]c4ccccc4c3CCN2C(=O)CCC2CCCC2)cc1 (stereo not given) | u | x | -6.1% | -77.9* | x
N#Cc1c[nH]n2c(NC3CCCC3)c(-c3ccc(Cl)cc3)nc12 | -27.4%[46.1 µM] | x | -10.8% | -20.1 | 1.41µM*
CC(=O)N1CCC(N(Cc2ccc(C)o2)C(=O)Nc2cccc(C(F)(F)F)c2)CC1 | 19.7%[46.1 µM] | x | -26.2% | -8.9 | x
Cc1cccc2sc(NC(=O)C3CCN(C(=O)c4ccco4)CC3)nc12 | 7.94µM* | 11.2µM* | 2.4% | 19.8 | u
CC(C)C1CCC(C(=O)N[C@H](Cc2ccccc2)C(=O)O)CC1 (stereo not given in full) | x | x | -12.2% | x | x
CC(=O)C1=C(c2ccc(Cl)c(Cl)c2)N(C(C)=O)n2c(nnc2C2CCCCC2)S1 | 17.8%[46.1 µM] | x | -14.3% | 33.2 | x
CNS(=O)(=O)/C=C/c1ccccc1 | 19.8% | 23.6% | 13.5% | -72.0* | u
CCC1(C2CCN(Cc3ccc(OC)cc3)CC2)NC(=O)N(CC2COc3ccccc3O2)C1=O (stereo not given) | x | x | -21.8% | x | x
CCC(C(=O)NCCc1ccccc1)n1nc(C)c2sc3ccccc3c2c1=O (stereo not given) | 13.1%[46.1 µM] | x | -5.2% | -13.5 | 16.7%[46.1 µM]
COc1ccc(Nc2nnc(-c3ccc(C)c(S(=O)(=O)NCc4nc5ccccc5[nH]4)c3)c3ccccc23)cc1 | -24.9%[46.1 µM] | x | 41.8% | -95.3* | u
O=C(O)Cn1cc(/C=C2\C(=O)NC(=O)N(c3ccc(Cl)cc3)C2=O)c2ccccc21 | x | 17.6% | -4.1% | 31.8 | x
Cc1ccc(Cl)cc1-n1nnc(-c2nc(-c3ccc4c(c3)OCO4)no2)c1C | 3.2%[46.1 µM] | x | -11.4% | 43.5 | x
CC(N)Cc1c[nH]c2ccc(O)cc12 (stereo not given) | 16.6% | -11.0% | -17.0% | -5.6 | u
COc1ccc2oc(-c3ccccc3)c(C(N)=O)c2c1 | 0.8% | -18.9% | 20.5% | -22.2 | 1.9%
COc1ccc2[nH]cc(CCNC(=O)c3cnn(-c4ccccc4Cl)c3C3CCN(C(=O)OC(C)(C)C)CC3)c2c1 | u | x | -23.7% | -25.9 | x
O=C(CN1CCCC1)Nc1ccc(F)c(Cl)c1 | 22.4%[46.1 µM] | -15.2% | 0.7% | -1.5 | 25.9%[46.1 µM]
COc1cccc(CNC(=O)c2cccc(N3CCCS3(=O)=O)c2)c1 | 15.1%[46.1 µM] | x | -13.3% | -1.2 | x
